Assay results published in PubChem BioAssay AID1508600 (Functional Genomics Laboratory (NCATS/FGL), 2020).
Out of some 53,000 sequences screened, about 3,700 (7%) were called active.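 Rule for the calls: active = gene knockdowns whose robust z-score for IL-1 alpha signal is at least 2 or at most -2, so actives lie on both sides; inactive = the rest.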 The sample as a whole holds a higher share of actives than the screen did.

Test: Components of the Cytosolic LPS Sensing Pathway: Gene Identification via Genome-wide siRNA Screen;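 note: robust z of the log signal after scaling to non-targeting control siRNA wells of the plate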
Settings: RAW264.7 macrophages, IL-1a HTRF, actives lie on both sides, screened at 100 nM (by protocol), cells primed 5 h with Pam3CSK4 first
Summary of the method: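 Using IL-1a HTRF as read-out, the screen measured release from RAW264.7 cells after 48h siRNA knockdown (100 nM), 5 h Pam3CSK4 priming and 24 h cytosolic LipidA. Values were expressed relative to negative-control wells as robust z-scores.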
With UGGCCUGAUCAUGAACAGUTT against S100a7a the z-score was 1.21 (inactive).
In the case of GGAAGUCUCUAUCCUGAACTT against Prss50, the z-score is reported as -0.24 (inactive).
In the case of GGCUUAUCAUACCUGGUUGTT against Olfr691, the z-score is reported as 0.404 (inactive).
For GGUCAAGACGGUCUACCGATT against Rab3d, the z-score was -0.571 (inactive).
With GGGCUGAUAAUGUUAGCUCTT against Olfr161 the z-score was 0.48 (inactive).
With GCAAGAAAAGGUGCUAUCUTT against Med4 the z-score was -0.314 (inactive).
With GGUUUGAGAAAUUGGACAUTT against Pou6f1 the z-score was 3.72 (active).
With GGCUCUUAGAAAAAUGUUATT against Olfr1156 the z-score was -0.816 (inactive).
In the case of GGAAACUUCCCUUCCUAACTT against Snrpc, the z-score is reported as -0.397 (inactive).
For GGCAAAAGAACAAGAAACUTT against Orc1, the z-score was -2.09 (active).
With GGUUAAUCUGAGAAUUCUATT against Kcnk1 the z-score was 0.717 (inactive).
With GGAAGUUAGCUCCUAAAUATT against Pirt the z-score was -0.383 (inactive).
In the case of GCUGAGAAUCGUUUAAAUGTT against Ugt2a3, the z-score is reported as 0.00662 (inactive).
For CCUCAUUUAGAUGUCUUGATT against Ran, the z-score was -0.0987 (inactive).
In the case of GCCGAUGAUACCAAACCGATT against Oser1, the z-score is reported as 0.151 (inactive).
With CGAAGUUCCUGGAAAAUAUTT against Tbc1d7 the z-score was -0.924 (inactive).
In the case of GCGUGGAGAACCGUUAAUCTT against Shroom3, the z-score is reported as 0.845 (inactive).
With GGAAGAGGUGAAUGAUAAATT against Bmi1 the z-score was 1.51 (inactive).
With GGACAACAUGAACUGUCAGTT against Snrpd3 the z-score was -2.74 (active).
In the case of CCCAGCACUUUUUCGCUCUTT against Olfr458, the z-score is reported as 0.959 (inactive).
In the case of GGCGAAGAUUGAAAAAUGCTT against Ube3c, the z-score is reported as -0.407 (inactive).
For GGAAAGAAACUUAAAGUGGTT against Tfdp1, the z-score was 2.64 (active).
For GGACAAGGCUGCUACUUCATT against Pou6f2, the z-score was 1.74 (inactive).
For GGAAGUCCACAUUGCUGGUTT against Slc2a9, the z-score was 1.85 (inactive).
With GGGAAUGGCUUGAUUCUGUTT against Olfr609 the z-score was 0.514 (inactive).
With GGAGGUGAACCAUAGAGAGTT against Csrnp2 the z-score was 1.12 (inactive).
For GUUGUGCAAUCAACAAGGUTT against Fam98c, the z-score was 2.05 (active).
In the case of GGAAAACUACUAAAAAGUCTT against Zfp938, the z-score is reported as -0.31 (inactive).
With CGAAAAUACGUCAAAGCUCTT against Abca8b the z-score was -0.656 (inactive).
With GGGACAAGUGACUGAAUUGTT against Dio3 the z-score was 0.408 (inactive).
In the case of CGAAGUUACGAGCAUCCACTT against Crhr2, the z-score is reported as 3.81 (active).
In the case of GCAUUACUAAUCAAAGUGGTT against Abcb1b, the z-score is reported as -0.78 (inactive).
For “GGACUGACUGGAUUUUUCCTT against Adamts12”, the z-score was -0.102 (inactive).
For GGGAAACAAAUUGUUUGCATT against Dnaaf4, the z-score was -0.461 (inactive).
With GGAAUAAUAGAGGAAUGAGTT against Bclaf1 the z-score was -1.61 (inactive).
For GGAAAGCUCAAUUGGUUCGTT against Nup85, the z-score was -2.27 (active).
With CCAUCCUCAACAAGAUCGATT against Rab4b the z-score was 2.25 (active).
In the case of GCAAGAACGCAAGAUUCAATT against Acoxl, the z-score is reported as 0.581 (inactive).
With GCUGUUAAAACUCUCGUUATT against Pdk3 the z-score was 2.02 (active).
In the case of CCGAGUCCAGAACACUCUUTT against Aff2, the z-score is reported as -0.616 (inactive).
In the case of GCGUGCUUAUGAACAUAGUTT against Spen, the z-score is reported as 2.02 (active).
For GGCACUUCAACAGCAGUUATT against Cep295, the z-score was -1.27 (inactive).
For GGCGAAAUGAACACAAAGCTT against Edf1, the z-score was 0.983 (inactive).
With GGUAUUGGAUCAUUUACAATT against Nae1 the z-score was -0.0968 (inactive).
For GGAACAAGUUUGUGCUUUCTT against Cpd, the z-score was 0.728 (inactive).
With GCAAGAUCCAGAACACUCATT against Adora1 the z-score was -0.781 (inactive).
In the case of GGAUUAUCCUGGCUUGUUGTT against Rdh12, the z-score is reported as -0.962 (inactive).
In the case of CCUAUGUUUUAGCAAGCAGTT against Acyp2, the z-score is reported as 0.758 (inactive).
In the case of GCUCUGUUGGAAAGGUUUATT against Exosc6, the z-score is reported as 0.0305 (inactive).
In the case of CCCUAAGAGAGCCUAAAACTT against Serpina3c, the z-score is reported as -1.12 (inactive).
In the case of GGAGACAUGCAAUGAACUUTT against Ica1l, the z-score is reported as 1.02 (inactive).
In the case of GGAACGAAUGAAAAGACUUTT against Tpp2, the z-score is reported as 0.35 (inactive).
In the case of GGACGACAUGAUUUUCGAGTT against Atp1b1, the z-score is reported as -0.399 (inactive).
With GGAACGUACAGGAUAAUCUTT against Krt79 the z-score was 4.28 (active).
In the case of GCAGCCUAUUACCUCAGACTT against Nwd2, the z-score is reported as 1.02 (inactive).
With GGAGAACUCUUUCAGAUUCTT against Stk36 the z-score was 0.957 (inactive).
In the case of GCACGAGACACUUUUCAUUTT against Dnajb5, the z-score is reported as -0.0852 (inactive).
For GGAACUUCCCUAUAGUGAATT against Hdac3, the z-score was -1.52 (inactive).
In the case of GCUUCUCAGAAGAUGUACUTT against Rgs16, the z-score is reported as -1.06 (inactive).
With GCUUUCUGAAGUAGCAAAGTT against Nit2 the z-score was 0.42 (inactive).
With GCAGAGCGAUUAUAUGGACTT against Rnpepl1 the z-score was -0.308 (inactive).
In the case of GGAAGUGGACCAUUUCUUUTT against Olfr1359, the z-score is reported as 0.719 (inactive).
In the case of GGAUUAAGUGGUCAAAUGATT against Ugt2b36, the z-score is reported as -0.62 (inactive).
For GCAACAAUAAAUCGUACAGTT against Nupr1, the z-score was 0.246 (inactive).
In the case of GUACGAAGACUUCUCUAGUTT against Ankrd33b, the z-score is reported as 0.101 (inactive).
With GGGAAUUUCGGCUGUUUUATT against Cts8 the z-score was 1.85 (inactive).
With GGCUCUCUGUCUGGAAAAGTT against Vcan the z-score was -1.25 (inactive).
For GCGUAACUACUACAUGAAUTT against Ano9, the z-score was -2.33 (active).
With “CCAAGAUAGUCCCUAUCCCTT against Scamp3” the z-score was 0.346 (inactive).
For CGGGCUGGAAGAAAUCUCUTT against Rhox3a, the z-score was 0.771 (inactive).
With GGAGCUUCAUCUUUCAAGATT against Uqcrc2 the z-score was -0.0657 (inactive).
In the case of GGGUUUCUGUUAAUCCACATT against H3c8, the z-score is reported as -1.38 (inactive).
With CCGUGGAUUGUGGAAUAAUTT against Xpnpep3 the z-score was -1.39 (inactive).
For GGAUCUCACAGUGAAGAAGTT against Krba1, the z-score was 0.392 (inactive).
With GGAAAAAGCCAAUUAUGUCTT against Fbxl2 the z-score was -0.954 (inactive).
In the case of GGAGACAGAUGAAUGAACCTT against Tifab, the z-score is reported as 0.0548 (inactive).
In the case of GGUCAGAGCUCUGGACAAATT against Hsd3b1, the z-score is reported as 4.24 (active).
With GCCAACUAGAAAACAACUGTT against Pdzd11 the z-score was 1.6 (inactive).
In the case of GGUGAAGAUCUGAUAAGAATT against Epb41, the z-score is reported as -1.44 (inactive).
For GGAUUUCAAACACGUCUUUTT against Asic5, the z-score was 0.222 (inactive).
In the case of GCCUCUGUCAAGUCUUGGATT against Ftl1, the z-score is reported as -2.17 (active).
For GCUACCUUCAGACAAGCACTT against Prss32, the z-score was -0.877 (inactive).
For GCUUAGAAUCUCUGGACAATT against Rnf168, the z-score was 3.21 (active).
For GGUGACACAGGAGAAGAAGTT against Colec10, the z-score was -0.00926 (inactive).
In the case of UCAACUGCUUAGAGCAUGUTT against Tmem259, the z-score is reported as 0.653 (inactive).
In the case of GCAACAACCACCAAAUCUATT against Prol1, the z-score is reported as -1.53 (inactive).
For GGUUGAUUCUUAAAUUGUGTT against Slc6a5, the z-score was 0.331 (inactive).
With GGGAAGCUGAUUAUACAUUTT against Serpinf1 the z-score was 3.22 (active).
With GGGAAAAUAUCAGCUCAAUTT against D930048N14Rik the z-score was -2.63 (active).
In the case of GGAAGCAGAAGCUAAAGUGTT against Ubap1, the z-score is reported as 2.11 (active).
With GGGCCUUACGUCAUUCUCUTT against Dnajb7 the z-score was -0.319 (inactive).
In the case of GCGACGAGAAGAAUCUGCUTT against Mtcl1, the z-score is reported as -0.641 (inactive).
In the case of GGGAAUCACCCUGAGAAAGTT against Ccndbp1, the z-score is reported as -0.269 (inactive).
For GAUUGUCACCACCUUAAGATT against Chchd5, the z-score was -0.964 (inactive).
For GCUAGGUUGGAUAUAUAUGTT against Mypn, the z-score was -0.0247 (inactive).
For GGUUGUGCAAGAGUAUGAATT against Nphs2, the z-score was 0.316 (inactive).
For CCAUAGUAGCUACCUUGAUTT against Fam107a, the z-score was 0.537 (inactive).
For GAUUUAGCUUGGUGAACCGTT against Thoc6, the z-score was 0.754 (inactive).
For GAGCCACUUUCUCAAGUGUTT against Pou3f1, the z-score was 3.02 (active).
In the case of GUCAGAACAAAACCAAAUGTT against E330013P04Rik, the z-score is reported as -0.152 (inactive).
For GCCUUAACUAUGUUGUCUATT against Mgst1, the z-score was 0.893 (inactive).
In the case of GGUACUGCUAUGAGAAACUTT against Adam22, the z-score is reported as 0.224 (inactive).
For GGACCAAUUGGAUCCUUUUTT against Olfr1340, the z-score was -1.6 (inactive).
In the case of GGAAAAGAAAGAUGUGACUTT against Trappc9, the z-score is reported as -2.55 (active).
For CCUGGCACUCAUAGUAUACTT against Tm6sf2, the z-score was -2.33 (active).
For GGAUCGAAUCAGGAAUGAATT against Nphs1, the z-score was 1.39 (inactive).
With CCACGCUACCUUCAAGAGATT against Clec14a the z-score was 0.946 (inactive).
In the case of GGGCCUAUGCUUACAAACGTT against Pkp3, the z-score is reported as 2.37 (active).
